For 38 compounds, growth results are on record in PubChem BioAssay (NCI).

Compounds without any hit were thinned out: in the full panel of roughly 83,000, 20% have a hit.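 Plates (96-well) were seeded with cells, treated with compound at one concentration, and incubated for 48 hours before percent growth was determined.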 A number with no mark means an inactive call. Activity calls are given as the source filed them. The calls were made as follows: active = growth percent below 10; inactive = the rest.

In one assay the test system is HCT-15 colon. Put plainly: NCI-60 one-dose screen, 48 h (100 = growth as untreated, 0 = no growth, -100 = all killed). Particulars: 10 µM unless noted.
As for `O=C1CC(c2ccc(I)cc2)OC2C=Cc3ccccc3C12` (stereo unspecified), the growth is 94.9%.

For the compound `COc1ccc(NC(=O)Cn2c(/C=C/c3cccc(OC)c3)nc3ccccc3c2=O)cc1`, the growth is 70.9%.

Consider `COc1ccc2[nH]c(=O)c(CSc3ccccc3Nc3nccc(-c4ccc5c(c4)OCO5)n3)cc2c1`, for which the growth is 74.3%.

Turning to `Cc1nc2sccn2c1-c1nnc(SCC(C)C)o1`, the growth is 77.2%.

With `O=c1c(-c2nc(-c3ccccc3)c(-c3ccccc3)[nH]2)coc2ccc(F)cc12`, the growth was 24.3%.

Regarding `CCN1C(=O)N(CC)C2NNC(Sc3c(C(=O)O)c4ccccc4n(CCC(C)C)c3=O)=NC21` (stereo unspecified), the growth was 2.84% (active).

For `CCCCNc1ccc2c3c(cccc13)C(=O)N(c1cccc(-c3nn(-c4ccccc4)cc3-c3nc4ccccc4s3)c1)C2=O`, the growth was 108%.

Regarding `COc1ccc(C(=O)c2c(N)c(C#N)cn2-c2ccc([N+](=O)[O-])cc2)cc1`, the growth is 104%.

`COC(=O)c1cc(C(=O)CBr)n2c1ccc1c3ccccc3ccc12`: the growth was 39.3%.

On to `Cc1ccc(C2CC(c3ccc(NC(=S)Nc4ccccc4)cc3)=NN2c2ccc(S(N)(=O)=O)cc2)cc1` (stereo unspecified), for which the growth was 4.26% (active).

Turning to `O=C1/C(=C/C=C/c2ccco2)SC(=S)N1CC(=S)C1C=CS(=O)(=O)C1` (stereo unspecified), the growth was 75.6%.

On to `Oc1ccc(F)c(Nc2nc(SCCN3CCOCC3)nc3c2cnn3CC(Cl)c2ccc(Br)cc2)c1` (stereo unspecified), for which the growth is 1.07% (active).

`Fc1ccc(Nc2nnc(-c3c[nH]c4ccccc34)o2)cc1`: the growth was 66.7%.

As for `COc1ccc(C(=O)/C=C/c2ccc3c(c2)OCCO3)cc1S(N)(=O)=O`, the growth is 41.9%.

As for `COc1ccc(C(=O)NNC(=O)CSc2nc3sc4c(c3c(=O)n2-c2ccc(Cl)cc2)CCCC4)cc1`, the growth is 76.3%.

For `c1n[nH]cc1-c1nc2ccc3[nH]ncc3c2c2c1CC1(CC2)COC1`, the growth was 70.5%.

As for `C#CCN(C)CCCOc1ccc(N(CC)C(=O)c2cc(C(C)C)c(O)cc2O)cc1Cl`, the growth is -52.8% (active).

`COc1ccc2c(c1)c(-c1cc(N)n3nc(-c4c[nH]c5ccccc45)cc3n1)cn2C`: the growth was -69.8% (active).

In the case of `COc1sc(/C=N/NC(=O)c2[nH]c3ccc(Br)cc3c2-c2ccccc2)cc1Br`, the growth is 7.77% (active).

Regarding `COc1ccc(C(=O)c2cc(C(C)=O)c3c(C)cc(C)cn23)cc1`, the growth was 65.9%.

Take `COc1ccc(N=Nc2c(N)nn3c(-c4ccc5c(c4)C=S=C5)ccnc23)cc1`: the growth was 18.2%.

For `Cn1cc(-c2cc3nc(-c4cn(C)c5ncccc45)cc(N)n3n2)c2cc(F)ccc21`, the growth was 69%.

As for `O=C(COc1ccc(/C=C2/C(=O)Nc3ccc(Cl)cc32)cc1)Nc1ccc(Br)cc1`, the growth was -23% (active).

For `Cc1ccc2nc(COc3ccc(C(=O)NNC(=O)Nc4ccc(Cl)c(C(F)(F)F)c4)cc3)[nH]c2c1`, the growth was 97.2%.

For the compound `COc1ccc(N=Nc2c(N)nn3c(-c4ccc(F)cc4)ccnc23)cc1`, the growth is 54%.

As to `COc1cc(/C=C/C(=O)c2cnn(-c3cc(=O)[nH]c4ccc(C)cc34)c2C)cc(OC)c1OC`, the growth was -38.7% (active).

On to `COc1ccc(-c2cc(C(=O)OCc3ccc(Br)cc3)nn2-c2ccc(S(C)(=O)=O)cc2)cc1OC`, for which the growth is 73.3%.

Regarding `Cc1ccc(C(=O)Nc2cc(-n3ccnc3)cc(C(F)(F)F)c2)cc1-n1cc(-c2cnc3cccnn23)nn1`, the growth was 97.4%.

`COc1cc(/C=C/C(=O)c2ccc(S(=O)(=O)NCCNc3nc(N(C)C)nc(N4CCOCC4)n3)cc2)cc(OC)c1OC`: the growth is -100% (active).

Turning to `O=C(N/N=C/c1ccsc1)c1[nH]c2ccc(Br)cc2c1-c1ccccc1`, the growth was -62.8% (active).

With `Cc1[nH]nc2ccc3nc(-c4cnn(CCO)c4)c4c(c3c12)CCCC4`, the growth was 23.3%.

For the compound `CCOC(=O)/C(F)=C/C1CC1C1CCN(C(=O)OC(C)(C)C)CC1` (stereo unspecified), the growth was 89.2%.

With `O=C(Nc1nc2ccccc2s1)Nc1ccccc1Cl`, the growth was 94.3%.

As to `C/C(=N\Nc1ccc(C(=O)O)cc1)c1cnn(-c2cc(=O)[nH]c3ccc(C)cc23)c1C`, the growth was 97.4%.

With `OC1CCC(Cn2c(C(F)(F)F)cc3c(Cl)ncnc32)CC1` (stereo unspecified), the growth is -14.2% (active).

As to `Cc1nn(-c2ccccc2)c2nc(C)n(C(=O)N/N=C/c3ccccc3)c(=O)c12`, the growth was 107%.

As to `COc1cc(CNC(=O)C[C@H](C)CCC=C(C)C)ccc1OCc1cn(-c2ccc(Cl)cc2Cl)nn1`, the growth is 79.6%.

With `Clc1ccccc1Nc1nnc(-c2c[nH]c3ccccc23)o1`, the growth is 26.1%.

The subject of another assay is HT29 colon. The assay is described as above. Particulars: 10 µM unless noted.
For the compound `O=C1CC(c2ccc(I)cc2)OC2C=Cc3ccccc3C12` (stereo unspecified), the growth is 90.7%.

Consider `COc1ccc(NC(=O)Cn2c(/C=C/c3cccc(OC)c3)nc3ccccc3c2=O)cc1`, for which the growth was 51.8%.

As to `COc1ccc2[nH]c(=O)c(CSc3ccccc3Nc3nccc(-c4ccc5c(c4)OCO5)n3)cc2c1`, the growth is 75.2%.

As for `Cc1nc2sccn2c1-c1nnc(SCC(C)C)o1`, the growth is 79.9%.

For the compound `O=c1c(-c2nc(-c3ccccc3)c(-c3ccccc3)[nH]2)coc2ccc(F)cc12`, the growth was 68.1%.

For `CCN1C(=O)N(CC)C2NNC(Sc3c(C(=O)O)c4ccccc4n(CCC(C)C)c3=O)=NC21` (stereo unspecified), the growth was -30% (active).

On to `CCCCNc1ccc2c3c(cccc13)C(=O)N(c1cccc(-c3nn(-c4ccccc4)cc3-c3nc4ccccc4s3)c1)C2=O`, for which the growth was 114%.

For `COc1ccc(C(=O)c2c(N)c(C#N)cn2-c2ccc([N+](=O)[O-])cc2)cc1`, the growth is 102%.

As to `COC(=O)c1cc(C(=O)CBr)n2c1ccc1c3ccccc3ccc12`, the growth is 44.6%.

Consider `Cc1ccc(C2CC(c3ccc(NC(=S)Nc4ccccc4)cc3)=NN2c2ccc(S(N)(=O)=O)cc2)cc1` (stereo unspecified), for which the growth is 1.32% (active).

For the compound `O=C1/C(=C/C=C/c2ccco2)SC(=S)N1CC(=S)C1C=CS(=O)(=O)C1` (stereo unspecified), the growth is 109%.

Regarding `Oc1ccc(F)c(Nc2nc(SCCN3CCOCC3)nc3c2cnn3CC(Cl)c2ccc(Br)cc2)c1` (stereo unspecified), the growth is 8.07% (active).

`Fc1ccc(Nc2nnc(-c3c[nH]c4ccccc34)o2)cc1`: the growth is 102%.

For the compound `COc1ccc(C(=O)/C=C/c2ccc3c(c2)OCCO3)cc1S(N)(=O)=O`, the growth was 33.4%.

In the case of `COc1ccc(C(=O)NNC(=O)CSc2nc3sc4c(c3c(=O)n2-c2ccc(Cl)cc2)CCCC4)cc1`, the growth was 91.2%.

`c1n[nH]cc1-c1nc2ccc3[nH]ncc3c2c2c1CC1(CC2)COC1`: the growth is 52.1%.

For the compound `C#CCN(C)CCCOc1ccc(N(CC)C(=O)c2cc(C(C)C)c(O)cc2O)cc1Cl`, the growth was 7.04% (active).

Take `COc1ccc2c(c1)c(-c1cc(N)n3nc(-c4c[nH]c5ccccc45)cc3n1)cn2C`: the growth was -71.7% (active).

As for `COc1sc(/C=N/NC(=O)c2[nH]c3ccc(Br)cc3c2-c2ccccc2)cc1Br`, the growth is -26.9% (active).

Turning to `COc1ccc(C(=O)c2cc(C(C)=O)c3c(C)cc(C)cn23)cc1`, the growth was 72.5%.

As for `COc1ccc(N=Nc2c(N)nn3c(-c4ccc5c(c4)C=S=C5)ccnc23)cc1`, the growth was 47.6%.

With `Cn1cc(-c2cc3nc(-c4cn(C)c5ncccc45)cc(N)n3n2)c2cc(F)ccc21`, the growth was 6.68% (active).

As for `O=C(COc1ccc(/C=C2/C(=O)Nc3ccc(Cl)cc32)cc1)Nc1ccc(Br)cc1`, the growth is -51.3% (active).

For the compound `Cc1ccc2nc(COc3ccc(C(=O)NNC(=O)Nc4ccc(Cl)c(C(F)(F)F)c4)cc3)[nH]c2c1`, the growth is 75.9%.

Take `COc1ccc(N=Nc2c(N)nn3c(-c4ccc(F)cc4)ccnc23)cc1`: the growth is 58.6%.

For `COc1cc(/C=C/C(=O)c2cnn(-c3cc(=O)[nH]c4ccc(C)cc34)c2C)cc(OC)c1OC`, the growth is -67.3% (active).

Regarding `COc1ccc(-c2cc(C(=O)OCc3ccc(Br)cc3)nn2-c2ccc(S(C)(=O)=O)cc2)cc1OC`, the growth is 87.3%.

Consider `Cc1ccc(C(=O)Nc2cc(-n3ccnc3)cc(C(F)(F)F)c2)cc1-n1cc(-c2cnc3cccnn23)nn1`, for which the growth is 39.2%.

Regarding `COc1cc(/C=C/C(=O)c2ccc(S(=O)(=O)NCCNc3nc(N(C)C)nc(N4CCOCC4)n3)cc2)cc(OC)c1OC`, the growth was -100% (active).

Turning to `O=C(N/N=C/c1ccsc1)c1[nH]c2ccc(Br)cc2c1-c1ccccc1`, the growth was -62.8% (active).

For `Cc1[nH]nc2ccc3nc(-c4cnn(CCO)c4)c4c(c3c12)CCCC4`, the growth was 31.3%.

Take `CCOC(=O)/C(F)=C/C1CC1C1CCN(C(=O)OC(C)(C)C)CC1` (stereo unspecified): the growth is 77.9%.

With `O=C(Nc1nc2ccccc2s1)Nc1ccccc1Cl`, the growth was 98.5%.

`C/C(=N\Nc1ccc(C(=O)O)cc1)c1cnn(-c2cc(=O)[nH]c3ccc(C)cc23)c1C`: the growth is 100%.

Consider `OC1CCC(Cn2c(C(F)(F)F)cc3c(Cl)ncnc32)CC1` (stereo unspecified), for which the growth is 49.9%.

With `Cc1nn(-c2ccccc2)c2nc(C)n(C(=O)N/N=C/c3ccccc3)c(=O)c12`, the growth was 106%.

Consider `COc1cc(CNC(=O)C[C@H](C)CCC=C(C)C)ccc1OCc1cn(-c2ccc(Cl)cc2Cl)nn1`, for which the growth is 82.3%.

In the case of `Clc1ccccc1Nc1nnc(-c2c[nH]c3ccccc23)o1`, the growth is 2.07% (active).
